Inconclusive results are not listed. A number with no mark means an inactive call. Calls come from the whole dose curve; as a rule, active = well fitted cell-killing curve with a large enough effect; inconclusive = small, poorly fitted or top-dose-only effect; inactive = flat fitted curve, though single readings scatter.

This experiment can be described thus: Cell Viability - LYMP2-014 (AID 983). Note: nearly all actives have a fitted effect of over 50% in size. As to conditions: LYMP2-014 lymphoblastoid cells, viability qHTS; series mostly up to 92.2 µM; activity change, negative = cytotoxicity: at the top concentration. The source says: NIH Chemical Genomics Center [NCGC]
NIH Molecular Libraries Screening Centers Network [MLSCN]
National Institutes of Environmental Health Sciences [NIEHS]
National Toxicology Program [NTP]
We have developed a 1536-well cell-based assay for quantitative high throughput screening (qHTS) against a number of cell lines to determine in vitro cytotoxicity of small molecules. This particular assay uses a human lymphoblastoid cell line (LYMP2-014) purchased from Coriell Institute for Medical Research.
NCGC Assay Protocol Summary:
The CellTiter-Glo luminescent cell viability assay (Promega) is a homogeneous method to measure the number of viable cells in culture. The end point readout of this assay is based on quantitation of intracellular ATP, an indicator of metabolic activity, using the luciferase reaction. Luciferase catalyzes the oxidation of beetle Luciferin to oxyluciferin and light in the presence of ATP. The luminescent signal is proportional to amount of ATP present.
Using the CellTiter-Glo luminescent cell viability assay, the amount of cellular ATP was measured in the lymphoblastoid cell line with complete culture medium following compound treatment for 24 hours. The assay was performed in opaque white Kalypsys 1536-well plates. In the screen, tetraoctylammonium bromide was used as positive control. Library compounds were measured for their ability to cause acute toxicity in the cell line, as reflected by a decrease in intracellular ATP levels, in a concentration-dependent manner. […] AC50 values were determined from concentration-response data modeled with the standard Hill equation.
qHTS protocol for CellTiter Glo lymphoblastoid cellular assay
[Step] [Parameter] [Value] [Description]
1. Reagent; 5 uL; 2500 lymphoblastoid cells/well
2. Time; 5 hr; 37 C incubation
4. Controls; 23 nL; Tetraoctylammonium bromide 6.4pM to 92 uM
5. Time; 24 hr; 37 C incubation
6. Reagent; 5 uL; CellTiter Glo reagent
7. Time; 30 min; Room Temperature
8. Detection; Luminescence; Viewlux plate reader
Keywords: cell viability, cytotoxicity, lymphoblastoid cell line, luminescence, NTPHTS, NTPHTS_NCGC, NIEHS, DSSTox, MLSMR, MLSCN, NIH Roadmap, qHTS, NCGC
Consider `CCC/C=N/O`, for which the “activity change, negative = cytotoxicity” value is -2.09%.

With `CC(C)OS(C)(=O)=O`, the “activity change, negative = cytotoxicity” value is 0.191%.

As to `C=CC(=O)OC`, the “activity change, negative = cytotoxicity” value was -3.28%.

On to `OCCOCCO`, for which the “activity change, negative = cytotoxicity” value is -2.4%.

Take `CN(C)C(=O)Nc1ccc(Cl)cc1`: the “activity change, negative = cytotoxicity” value was -2.05%.

Take `COC(=O)Nc1nc2ccccc2[nH]1`: the “activity change, negative = cytotoxicity” value was -15.7%.

In the case of `Nc1cc(Cl)ccc1O`, the “activity change, negative = cytotoxicity” value was -7.26%.

For the compound `CC(=O)CCC(C)=O`, the “activity change, negative = cytotoxicity” value was 4.55%.

Turning to `C=CCc1cc(OC)c2c(c1)OCO2`, the “activity change, negative = cytotoxicity” value was -9.27%.

Take `CCCCCc1cc(O)cc(O)c1`: the “activity change, negative = cytotoxicity” value is 1.25%.

`C[N+](=O)[O-]`: the “activity change, negative = cytotoxicity” value is -4.88%.

With `O=[N+]([O-])c1ccc(Cl)c(Cl)c1Cl`, the “activity change, negative = cytotoxicity” value was -9.58%.

In the case of `O=C(O)c1cc(Cl)ccc1Cl`, the “activity change, negative = cytotoxicity” value was 5.83%.

As for `Cc1coc2c1CCC(C)C2` (stereo not given), the “activity change, negative = cytotoxicity” value is -3.86%.

For the compound `COc1ccc(C=O)cc1`, the “activity change, negative = cytotoxicity” value was 11.7%.

Take `CCCCCC[N+](=O)[O-]`: the “activity change, negative = cytotoxicity” value was -4.03%.

Turning to `C=CC#N`, the “activity change, negative = cytotoxicity” value is 4.39%.

Consider `CNC(=O)O/N=C/C(C)(C)S(C)=O` (stereo not given), for which the “activity change, negative = cytotoxicity” value was 0.898%.

For the compound `O=C(O)C(Cl)(Cl)Br`, the “activity change, negative = cytotoxicity” value is 1.42%.

Consider `Oc1cccc(Cl)c1`, for which the “activity change, negative = cytotoxicity” value is -1.72%.

`ClC(Cl)Br`: the “activity change, negative = cytotoxicity” value was -8.52%.

Consider `Nc1ccc(Cl)c(Cl)c1`, for which the “activity change, negative = cytotoxicity” value was -9.12%.

For `O=[N+]([O-])c1cccc(CCl)c1`, the “activity change, negative = cytotoxicity” value is -24%.

Regarding `O=C(O)CBr`, the “activity change, negative = cytotoxicity” value is -0.617%.

For the compound `Cc1ccc([N+](=O)[O-])cc1`, the “activity change, negative = cytotoxicity” value was -9.7%.

Turning to `Nc1ccc([N+](=O)[O-])cc1[N+](=O)[O-]`, the “activity change, negative = cytotoxicity” value is -9.71%.

Consider `N#CCc1ccccc1`, for which the “activity change, negative = cytotoxicity” value was -4.63%.

`Nc1cccc(Cl)c1`: the “activity change, negative = cytotoxicity” value is 1.47%.

Turning to `CC(C#N)CCC#N` (stereo not given), the “activity change, negative = cytotoxicity” value was -6.56%.

For `S=c1[nH]c2ccccc2[nH]1`, the “activity change, negative = cytotoxicity” value was 0.412%.

Consider `CCC[N+](=O)[O-]`, for which the “activity change, negative = cytotoxicity” value was 1.59%.

Regarding `Clc1ccccc1`, the “activity change, negative = cytotoxicity” value was -3.57%.

Regarding `ClC(Cl)c1ccccc1`, the “activity change, negative = cytotoxicity” value is -1.93%.

For the compound `Cc1ccc(N)c(N)c1`, the “activity change, negative = cytotoxicity” value was -12.2%.

Regarding `O=[N+]([O-])c1ccccc1O`, the “activity change, negative = cytotoxicity” value is -6.87%.

Regarding `O=[N+]([O-])c1ccc(O)c([N+](=O)[O-])c1`, the “activity change, negative = cytotoxicity” value is 3.13%.

For `[N-]=[N+]=[N-]`, the “activity change, negative = cytotoxicity” value is -15.9%.

On to `CC(C)[C@]12CC(=O)[C@H](C)[C@H]1C2`, for which the “activity change, negative = cytotoxicity” value was -9.79%.

Consider `CN(C)N=O`, for which the “activity change, negative = cytotoxicity” value was -3.82%.

`Oc1c(Cl)c(Cl)cc(Cl)c1Cl`: the “activity change, negative = cytotoxicity” value is -4.21%.

The record behind these values is PubChem BioAssay (NCATS).
